Experimental data taken from PubChem BioAssay (Tox21).
Inconclusive results are not listed. Activity calls are given as the source filed them. Unless noted, the call rests on the fitted dose curve; in most records, active means well fitted curve in the direction sought with a large enough effect in the repeat runs; inconclusive means weak or mixed curves; inactive means no such curve, though single readings can be large; an effect the other way counts as inactive or inconclusive.

Columns and labels:
[1] = qHTS assay for small molecules that induce genotoxicity in human embryonic kidney cells expressing luciferase-tagged ATAD5 (AID 651632); further: nearly all actives have a fitted effect of over 15% in size
In short: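 Luminescent reporter readout, HEK293T ATAD5-luc line: 16 hr drug exposure (37C, 5% CO2) followed by Amplite, 30 min RT.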

[2] = qHTS assay for small molecule agonists of the p53 signaling pathway - cell viability (AID 651633; calls by dose curve; further: nearly all actives have a fitted effect of over 30% in size; further: potency means the concentration at half of the fitted maximal effect)
In short: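 p53RE-bla cells, seeded at 4,000 per well and rested 5 h at 37 C/5% CO2, received compounds in DMSO for 16 h at 37 C. CellTiter-Glo was then added, and luminescence was read after 30 min at room temperature to gauge cytotoxicity.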

[3] = qHTS assay for small molecule disruptors of the mitochondrial membrane potential - cell viability (AID 720634; calls by dose curve;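 further: human HepG2 liver cancer cells; series mostly up to about 83 µM; nearly all actives have a fitted effect of over 20% in size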)
In short: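 HepG2, 1 hr compound, 37 C. ATP luminescence via CellTiter-Glo, 30 min RT, same well as m-MPI.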

[4] = qHTS assay for small molecule disruptors of the mitochondrial membrane potential (AID 720635); further: potency means the concentration at half of the fitted maximal effect
In short: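 HepG2 cells (2,000/well) attached overnight at 37C, then took compound for 1 hr at 37C, 5% CO2. Mito-MPS dye was added for 30 min; fluorescence was read at 490/535 nm (monomers) and 540/590 nm (aggregates).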

[5] = qHTS assay to test for compound auto fluorescence at 590 nm (red) in HepG2 cells (AID 720674)
In short: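 Compound auto-fluorescence is scored relative to Rose Bengal sodium, measured at 540/590 nm in live HepG2 cultures after 1 hr compound contact (37 C, 5% CO2).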

[6] = qHTS assay to test for compound auto fluorescence at 535 nm (green) in HepG2 cells (AID 720675)
[7] = qHTS assay to test for compound auto fluorescence at 460 nm (blue) in HEK293 cells (AID 720678); further: potency means the concentration at half of the fitted maximal effect
In short: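 Measured: blue fluorescence (Ex 405/Em 460 nm) of compound-treated HEK293 cells, incubated overnight at 37C with 5% CO2 and scaled to triamterene equivalents.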

[8] = qHTS assay to test for compound auto fluorescence at 590 nm (red) in HEK293 cells (AID 720679)
In short: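 Using HEK293 cells at 2,000 per well, the screen added 23 nL of each compound after cell attachment and incubated overnight (37C, 5% CO2). The plate reader then captured red-label fluorescence, Ex/Em 540/590nm.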

[9] = qHTS assay to test for compound auto fluorescence at 535 nm (green) in HEK293 cells (AID 720680)
[10] = qHTS assay to test for compound auto fluorescence at 460 nm (blue) in HEK293 cell free culture (AID 720681); further: potency means the concentration at half of the fitted maximal effect
In short: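 Test compounds were pinned into cell-free culture medium (DMEM with 10% FBS) and fluorescence was read directly at Ex/Em 405/460 nm. Signals were expressed as fluorescence equivalents of triamterene, with DMSO vehicle as control.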

[11] = qHTS assay to test for compound auto fluorescence at 535 nm (green) in HEK293 cell free culture (AID 720682)
In short: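 Each library compound, or DMSO control, is added by pintool to medium alone, comprising DMEM and 10% FBS. Emission at 535 nm following 485 nm excitation is quantified against fluorescein.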

[12] = qHTS assay to test for compound auto fluorescence at 590 nm (red) in HEK293 cell free culture (AID 720683)
In short: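 Tox21 10K library compounds were pinned into cell-free DMEM with 10% FBS and fluorescence was read at excitation 540 nm. Activity is expressed as Rose Bengal sodium equivalency.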

[13] = qHTS assay to test for compound auto fluorescence at 590 nm (red) in HepG2 cell free culture (AID 720684)
In short: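 Measured in medium alone (MEM containing 10% FBS) following pintool addition of compound; emission at 590 nm with 540 nm excitation, referenced to Rose Bengal sodium.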

[14] = qHTS assay to test for compound auto fluorescence at 460 nm (blue) in HepG2 cell free culture (AID 720685)
In short: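 Compound (23 nL) or DMSO pinned into cell-free MEM with 10% FBS; blue fluorescence read at 405/460 nm excitation/emission, expressed as auto-fluorescence equivalency to triamterene.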

[15] = qHTS assay to test for compound auto fluorescence at 535 nm (green) in HepG2 cell free culture (AID 720686)
[16] = qHTS assay to test for compound auto fluorescence at 460 nm (blue) in HepG2 cells (AID 720687)
In short: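 Cells (2,000/well in MEM with 10% FBS) attached overnight at 37 C, then were exposed to compound or DMSO for 1 hr at 37 C, 5% CO2. Fluorescence read at Ex/Em 405/460 nm, expressed as triamterene-equivalent signal.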

[17] = molecular target: Glucocorticoid receptor (Homo sapiens) (UniProt P04150); test: qHTS assay to identify small molecule agonists of the glucocorticoid receptor (GR) signaling pathway (AID 720691; active means well fitted activation curve with a large enough effect in the signal ratio in the repeat runs, not every such curve was filed as active; the % refers to the signal ratio)
In short: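 qHTS in GR-bla HeLa cells: 4 h settling at 37 C/5% CO2, 18 h compound incubation at 37 C, 2 h LiveBLAzer B/G FRET substrate at room temperature, fluorescence intensity measured.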

[18] = qHTS assay for small molecules that induce genotoxicity in human embryonic kidney cells expressing luciferase-tagged ATAD5 - cell viability (AID 651634; calls by dose curve; further: nearly all actives have a fitted effect of over 25% in size)
In short: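 Viability read: CellTiter-Fluor fluorescence, 30 min at 37C. Cells: HEK293T, luciferase-tagged ATAD5. Exposure: 15.5 hr, 37C, 5% CO2, compound or DMSO vehicle.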

[19] = molecular target: Glucocorticoid receptor (Homo sapiens) (UniProt P04150); test: qHTS assay to identify small molecule antagonists of the glucocorticoid receptor (GR) signaling pathway (AID 720692; active means well fitted inhibition curve with a large enough effect in the signal ratio in the repeat runs, not every such curve was filed as active; the % refers to the signal ratio)
In short: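 Inhibition of glucocorticoid signalling is measured in HeLa cells with a GRE-controlled beta-lactamase reporter; cells are co-treated with compound and 5 nM dexamethasone (final) for 18 h before FRET substrate readout.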
On the % scale 0 is the no-effect control and ±100 the full control effect; tags describe the fitted curve by direction and shape or compound fluorescence and quenching.

Sequence of Glucocorticoid receptor (Homo sapiens) (P04150 whole entry, looked up): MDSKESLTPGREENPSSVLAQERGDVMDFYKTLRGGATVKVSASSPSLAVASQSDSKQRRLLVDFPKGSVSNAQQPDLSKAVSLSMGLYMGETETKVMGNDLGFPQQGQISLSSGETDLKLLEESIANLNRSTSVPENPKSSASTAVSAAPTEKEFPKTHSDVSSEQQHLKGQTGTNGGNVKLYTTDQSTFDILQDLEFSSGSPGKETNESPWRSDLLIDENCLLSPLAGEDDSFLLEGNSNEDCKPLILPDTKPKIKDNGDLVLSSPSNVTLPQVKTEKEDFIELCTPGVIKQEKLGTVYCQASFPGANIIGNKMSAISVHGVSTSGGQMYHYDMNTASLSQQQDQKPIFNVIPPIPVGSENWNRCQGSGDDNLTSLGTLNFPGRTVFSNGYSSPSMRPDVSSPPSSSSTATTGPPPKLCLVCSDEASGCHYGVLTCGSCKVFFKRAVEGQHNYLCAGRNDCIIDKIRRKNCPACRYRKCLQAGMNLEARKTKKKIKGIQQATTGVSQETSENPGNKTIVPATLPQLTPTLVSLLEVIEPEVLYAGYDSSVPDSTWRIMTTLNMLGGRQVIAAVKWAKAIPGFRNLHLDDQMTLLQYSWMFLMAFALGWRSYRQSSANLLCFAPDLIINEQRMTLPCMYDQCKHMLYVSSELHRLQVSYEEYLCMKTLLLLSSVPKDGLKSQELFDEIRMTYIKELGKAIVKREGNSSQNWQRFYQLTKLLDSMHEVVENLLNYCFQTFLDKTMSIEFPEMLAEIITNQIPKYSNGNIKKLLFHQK

O=C(O)c1cc(-c2ccc(F)cc2F)ccc1O
active: Potency [4] 11.4 µM
inactive: Potency [1] | Potency [2] | Potency [3] | fluorescence, relative to Rose Bengal [5] 0.164% [at 18.6 µM] | fluorescence, % of fluorescein control [6] -0.0913% [at 18.6 µM] | fluorescence, % of triamterene [7] -0.0352% [at 18.6 µM] | fluorescence, % of fluorescent control [8] -0.141% [at 18.6 µM] | fluorescence, % of fluorescein [9] 0.0391% [at 18.6 µM] | fluorescence, % of fluorescent control [10] 0.0528% [at 18.6 µM] | activity change [11] -0.026% [at 18.6 µM, stronger effect = higher value] | fluorescence, % of fluorescent control [12] -0.0186% [at 18.6 µM] | fluorescence, % of Rose Bengal [13] -0.0804% [at 18.6 µM] | fluorescence, % of fluorescent control [14] -0.0315% [at 18.6 µM] | fluorescence, % of fluorescein control [15] -0.0114% [at 18.6 µM] | fluorescence, % of fluorescent control [16] -0.098% [at 18.6 µM] | Potency [17]

O=C1NC(=O)[C@@H]2CC=CC[C@H]12
inactive: Potency [2] | Potency [18] | Potency [3] | Potency [4] | Potency [5] | Potency [6] | Potency [8] | Potency [9] | Potency [10] | Potency [11] | Potency [12] | Potency [13] | Potency [14] | Potency [15] | Potency [16] | Potency [17] | Potency [19]

CCC(C)n1ncn(-c2ccc(N3CCN(c4ccc(OC[C@H]5CO[C@](Cn6cncn6)(c6ccc(Cl)cc6Cl)O5)cc4)CC3)cc2)c1=O (stereo partly drawn)
inactive: Potency [1] | Potency [2] | Potency [3] | Potency [5] | Potency [6] | Potency [7] | Potency [8] | Potency [9] | Potency [10] | Potency [11] | Potency [12] | Potency [13] | Potency [14] | Potency [15]

CCCCCCCCCCCCOCCOCCOCCOCCOCCOCCOCCOCCOCCO
active: Potency [2] 26.6 µM | Potency [4] 19.7 µM
inactive: Potency [1] | Potency [5] | Potency [6] | Potency [7] | Potency [8] | Potency [9] | Potency [10] | Potency [11] | Potency [13] | Potency [14] | Potency [15] | Potency [16]

O=C1CCc2cc(OCCCCc3nnnn3C3CCCCC3)ccc2N1
inactive: Potency [1] | Potency [18] | Potency [3] | Potency [5] | Potency [6] | Potency [7] | Potency [8] | Potency [9] | Potency [10] | Potency [11] | Potency [13] | Potency [14] | Potency [15] | Potency [16] | Potency [17]

O=C(c1ccc(O)c(O)c1)c1ccc(O)cc1O
inactive: Potency [1] | Potency [3] | Potency [5] | Potency [6] | Potency [8] | Potency [9] | Potency [11] | Potency [12] | Potency [13] | Potency [14] | Potency [15] | Potency [16] | Potency [17]
active: Potency [4] 3.85 µM | Potency [7] 31.6 µM [fluorescent] | Potency [10] 35.5 µM

CCc1cccc(CC)c1NC(=O)CN(CC(=O)O)CC(=O)O
inactive: Potency [1] | Potency [2] | Potency [3] | Potency [4] | fluorescence, relative to Rose Bengal [5] 0.215% [at 18.6 µM] | fluorescence, % of fluorescein control [6] -0.0501% [at 18.6 µM] | fluorescence, % of triamterene [7] -0.194% [at 18.6 µM] | fluorescence, % of fluorescent control [8] -0.732% [at 18.6 µM] | fluorescence, % of fluorescein [9] 0.0114% [at 18.6 µM] | fluorescence, % of fluorescent control [10] 0.0332% [at 18.6 µM] | activity change [11] 0.0655% [at 18.6 µM, stronger effect = higher value] | fluorescence, % of fluorescent control [12] 0.184% [at 18.6 µM] | fluorescence, % of Rose Bengal [13] -0.249% [at 18.6 µM] | fluorescence, % of fluorescent control [14] -0.0593% [at 18.6 µM] | fluorescence, % of fluorescein control [15] 0.0075% [at 18.6 µM] | fluorescence, % of fluorescent control [16] 0.148% [at 18.6 µM] | Potency [17] | Potency [19]

Cc1c(C)c([N+](=O)[O-])c(C(C)(C)C)c([N+](=O)[O-])c1C
active: Potency [4] 30.6 µM
inactive: Potency [1] | Potency [2] | Potency [6] | Potency [7] | Potency [8] | Potency [9] | Potency [10] | Potency [11] | Potency [12] | Potency [13] | Potency [14] | Potency [15]

CC(C(=O)O)c1ccc2c(c1)[nH]c1ccc(Cl)cc12 (stereo not drawn)
inactive: Potency [1] | Potency [2] | Potency [3] | Potency [6] | Potency [7] | Potency [8] | Potency [9] | Potency [10] | Potency [11] | Potency [12] | Potency [13] | Potency [14] | Potency [15] | Potency [16] | Potency [17] | Potency [19]

Nc1cc(Cl)c(O)c(Cl)c1
inactive: Potency [1] | Potency [18] | Potency [3] | Potency [5] | Potency [6] | Potency [8] | Potency [9] | Potency [11] | Potency [13] | Potency [14] | Potency [15] | Potency [17]
active: Potency [4] 7.7 µM

C#C[C@]1(O)CC[C@H]2[C@@H]3[C@H](C)CC4=C(CCC(=O)C4)[C@H]3CC[C@@]21C
inactive: Potency [1] | Potency [18] | Potency [3] | Potency [5] | Potency [6] | Potency [7] | Potency [8] | Potency [9] | Potency [10] | Potency [11] | Potency [12] | Potency [13] | Potency [14] | Potency [15] | Potency [16]
